# Results from PubChem BioAssay AID1259312 (Keith Lab, Institute of Cancer Science, University of …, 2017).
# Among all 4,500 compounds or so, about 200 (4.4%) were called active.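 The calls were made as follows: active = cell survival measured by absorbance rises more than 2.5-fold over infected cells without compound; inactive = the rest.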 This excerpt belongs to a sample that is enriched for actives.
# Assay: survival after telomere uncapping, modulators, primary screen, cell-based (AID 1259312);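 also: virus expresses mutant telomerase RNA that uncaps telomeres and kills cells; compound added 2 days after infection so exposure lasts 3 days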
# Details: HCT116 + Ad-hTR-mut, MTT, 5 d; at 10 µM, stronger effect = higher value
row,SMILES,fold change
1,COc1cc(NC(=O)CCC(=O)O)nc(OC)n1,-1.34 (inactive)
2,CCOC(=O)c1c(NC(=O)C23CC4CC(CC(C4)C2)C3)sc2c1CCCCC2,-1.2 (inactive)
3,CCC1CN2CCc3cc(OC)c(OC)cc3[C@@H]2C[C@@H]1C[C@H]1NCCc2cc(OC)c(OC)cc21 (stereo partly drawn),-4.98 (inactive)
4,O=C(O)CCCn1c(=O)n(CCCC(=O)O)c2ccccc21,3.81 (active)
5,O=S(=O)(NCC1CCCO1)c1ccc(Br)cc1 (stereo not drawn),3.1 (active)
6,CCN(CC)CC(=O)Nc1sc2c(c1C(N)=O)CCCC2,1 (inactive)
7,CCc1sc(C(C2C(=O)CC(C)(C)CC2=O)C2C(=O)CC(C)(C)CC2=O)cc1Br,-6.02 (inactive)
8,CCOC(=O)c1cnn2cc(-c3[nH]ncc3[N+](=O)[O-])cnc12,-1.64 (inactive)
9,NC(CCCC(N)C(=O)O)C(=O)O (stereo not drawn),-1.27 (inactive)
10,CN1C(=O)c2ccc([N+](=O)[O-])cc2C1=O,1.34 (inactive)
11,O=C(O)C1CCS(=O)(=O)C1 (stereo not drawn),2.36 (inactive)
12,COc1ccc(OC)c(NS(=O)(=O)c2cc(Cl)ccc2Cl)c1,1.1 (inactive)
13,Nc1ccc(Cn2ccnc2)cc1,-1.06 (inactive)
14,Cc1ccc(-c2nnnn2C(C#N)=P(c2ccccc2)(c2ccccc2)c2ccccc2)cc1,2.78 (active)
15,CC(C)N1C=C(Cc2ccc(F)cc2)C2=C(C1)C(c1ccc(F)cc1)C(C#N)=C(N)O2 (stereo not drawn),1.45 (inactive)
16,OC1CCC2Cc3ccccc3N=C12 (stereo not drawn),-1.24 (inactive)
17,NCCCCn1ccnc1,2.97 (active)
18,CCCN1CC2=C(OC(N)=C(C#N)C2c2ccc(SC)cc2)/C(=C/c2ccc(SC)cc2)C1 (stereo not drawn),5.06 (active)
19,CN(C)CCCNc1ccc([N+](=O)[O-])cc1Cl,3.8 (active)
20,O=C(COc1cccc2ccccc12)N1CCc2ccccc21,-1.51 (inactive)
21,Cc1cc(C)c2oc(-c3cc(N)ccc3Cl)nc2c1,1.24 (inactive)
22,O=c1[nH]n2cc(-c3n[nH]c(-c4cnc5c(Br)c(=O)[nH]n5c4)c3[N+](=O)[O-])cnc2c1Br,3.53 (active)
23,N#CC1=C(N)Oc2ccc(N)cc2C12C(=O)Nc1ccccc12 (stereo not drawn),2.67 (active)

row,SMILES,fold change
1,Cc1[nH]nc2c1C1(CCSCC1)C(C#N)=C(N)O2,-1.42 (inactive)
2,CC(=O)c1c(C)nc(-c2cccs2)n1O,-1.92 (inactive)
3,O=c1[nH]nc(C[N+](=O)[O-])c2ccccc12,1.05 (inactive)
4,O=[N+]([O-])c1ccc(SCCO)c2ncccc12,1.52 (inactive)
5,CCCCC(CC)C(=O)NC(C)(C)C (stereo not drawn),1.34 (inactive)
6,O=C1c2ccc([N+](=O)[O-])cc2C(=O)N1CNc1ccc2c(c1)oc1ccccc12,2.96 (active)
7,CC(C)(C)NC(=O)Nc1cccnc1Cl,-1.98 (inactive)
8,NNc1cc(Cl)ccc1[N+](=O)[O-],3.68 (active)
9,O=C(O)CCn1cnnn1,-1.36 (inactive)
10,CCOc1ccc2c(c1)-c1c(ssc1=Nc1ccc(Cl)cc1C)C(C)(C)N2,-1.6 (inactive)
11,CC(C)(C)c1ccc(C(N2CCCCC2)P(=O)(c2ccccc2)N2CCCCC2)cc1 (stereo not drawn),-1.12 (inactive)
12,CCCCc1ccc(-c2csc(N)c2C#N)cc1,-1.78 (inactive)
13,CN(C)c1ccc(NC(=O)c2sc(=S)[nH]c2N)cc1,-1.46 (inactive)
14,O=C1CC(c2ccccc2)CC2=C1C(c1ccc(OC(F)(F)F)cc1)Nc1ccccc1N2 (stereo not drawn),-1.06 (inactive)
15,S=c1[nH]nc(CCc2ccccc2)n1Cc1ccccc1,1.25 (inactive)
16,O=[N+]([O-])c1ccc(N2CCN(S(=O)(=O)c3ccc(Br)cc3)CC2)cc1,1.35 (inactive)
17,Cc1ccn(-c2ccc([N+](=O)[O-])cc2)n1,-1.59 (inactive)
18,NC(=O)c1[nH]ncc1[N+](=O)[O-],1.08 (inactive)
19,O=C1CCCN1c1ccc([N+](=O)[O-])cc1,4.37 (active)
20,C/C(Cn1nnc2ccccc21)=N\NC(=O)c1c[nH]c2ccccc12,-2.58 (inactive)
21,O=C(O)c1[nH]ncc1[N+](=O)[O-],1.94 (inactive)
22,O=C1/C(=C/c2c(N3CCOCC3)nc3ccccn3c2=O)SC(=S)N1CC1CCCO1 (stereo not drawn),-1.1 (inactive)
23,O=[N+]([O-])c1cc(Cl)c2cccnc2c1O,2 (inactive)

row,SMILES,fold change
1,S=c1[nH]nc(-c2ccccc2)n1C1CCCCC1,1.07 (inactive)
2,Nn1c(-c2cccs2)nc2ccccc2c1=O,-1.03 (inactive)
3,O=C1CC(c2ccccc2)CC2=C1C(c1ccc(-c3ccccc3)cc1)Nc1ccccc1N2 (stereo not drawn),1.1 (inactive)
4,O=C(NC1CCCCCC1)C1CC1,-2.47 (inactive)
5,O=c1oc(-c2cccs2)nc2cc([N+](=O)[O-])ccc12,1.07 (inactive)
6,O=S(=O)(c1ccccc1)N1CCN(c2ccccc2)CC1,-1.03 (inactive)
7,c1ccc(-c2ccc(CSc3nc4ccccc4o3)cc2)cc1,-1.02 (inactive)
8,CSc1ccc(C2C(C#N)=C(N)Oc3n[nH]c(C(C)(C)C)c32)cc1 (stereo not drawn),-1.76 (inactive)
9,COC(=O)c1cc2cc(Br)ccc2o1,-2.17 (inactive)
10,NCC1NCCc2ccccc21 (stereo not drawn),-1.4 (inactive)
11,Cc1ccc(C)n1-c1sc2c(c1C(=O)O)CCCC2,-1.1 (inactive)
12,Oc1[nH]c(=S)sc1/C=C/C=C/C=Nc1ccccc1,inactive
13,N#Cc1c(N)nc2c(c1-c1ccc(Cl)cc1Cl)CCCCC2,4.06 (active)
14,O=C(CCCOc1ccc(Cl)cc1Cl)Nn1cnnc1,2.83 (active)
15,Cc1cc(C)n(-c2nc(N3CCOCC3)nc(N3CCOCC3)n2)n1,1.04 (inactive)
16,O=S(=O)(Nc1cc(Cl)cc(Cl)c1)c1ccc(Cl)cc1,4.93 (active)
17,Nc1c(Cl)cc(-c2nc3ccccc3o2)cc1Cl,1.24 (inactive)
18,Cn1cccc1/C=C(/C#N)C(N)=O,1.32 (inactive)
19,N#CC1(C#N)C(c2c(F)cccc2Cl)[C@@H](C(=O)c2ccc(F)cc2)N2c3ccccc3C=C[C@@H]21 (stereo partly drawn),3.43 (active)
20,Cc1cc(C)nc(Nc2ccc(N3CCOCC3)cc2)n1,-1.54 (inactive)
21,CCCCc1ccc(C2C(C#N)=C(N)OC3=C2C(=O)CC(C)(C)C3)s1 (stereo not drawn),2.3 (inactive)
22,Brc1ccc2nc(SCCOc3ccccc3)[nH]c2c1,-1.46 (inactive)
